Assay results published in the emibetuzumab library of Makowski et al. (2022).
The other results are listed elsewhere or left out. How many sequences the whole screen found active is unknown.

B1: VH:VL chains; a variant is named by its letters at X, in order (parent)
chain 1: QVQLVQSGAEVKKPGASVKVSCKASGYTFTDYXMHWVRQAPGQGLEWMGXVNPNXXXTTYNQKFEGRVTMTTDTSTSTAYMELRSLRSDDTAVYYCARXNXLDXWGQGTTVTVSS
chain 2: DIQMTQSPSSLSASVGDRVTITCSVSSSVSSIYLHWYQQKPGKAPKLLIYSTSNLASGVPSRFSGSGSGTDFTLTISSLQPEDFATYYCQVYSGYPLTFGGGTKVEIK

Variants of: B1
Test: yeast display scFab, FACS + sequencing
Settings: with MET
Outline: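 For FACS, yeast displaying a heavy-chain CDR mutant scFab library were labelled with 1 nM HGFR-Fc and anti-Myc (PBSB, 1% milk, 3 h, room temperature), and the top 50% antigen-positive cells were gated. Input and round-3 sorted populations were deep sequenced in two replicates. The binding call was positive for sequences occurring in both antigen-positive samples and negative for sequences occurring only in input.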

| Variant | antigen binding call |
| --- | --- |
| AEARSDGA | no binding |
| SEGRGDVY | no binding |
| SEGRGAWY | binds |
| SRGRGAWY | binds |
| AEGRGAVY | no binding |
| VETGNDGV | no binding |
| ATRGADAV | no binding |
| YAGRGVVD | no binding |
| YRGRGFVD | binds |
| YREGDFVD | no binding |
| YRGRGVVD | binds |
| YAGTGVVD | no binding |
| YRGGGVVD | binds |
| YRGRDFVD | no binding |
| VTGGDSWF | no binding |
| AGTRSFGY | no binding |
| FRAGGSVD | binds |
| FRATSAVD | no binding |
| FRAGGAVD | binds |
| FTEEGAVD | no binding |
| VKARGSVA | binds |
| YKARGSGS | binds |
| VKKTGSGA | no binding |

| Variant | antigen binding call |
| --- | --- |
| DKAGGDGS | no binding |
| SKTKSSAS | no binding |
| VKAGDSGA | no binding |
| VKEGGDVA | no binding |
| VTTKSSVA | no binding |
| VKARGSGA | binds |
| YKAGGSAS | binds |
| VAGGDDGF | no binding |
| SKTKSDGV | no binding |
| YMAEGSGA | no binding |
| YTERAAWA | no binding |
| VKARGSLA | binds |
| YKARGSGA | binds |
| YKARGAGA | binds |
| VKEGGSSA | no binding |
| YEARNAGA | no binding |
| VKERGAVA | no binding |
| YKARGAWA | binds |
| SAAGSVWY | no binding |
| VKEGGDGA | no binding |
| DEAGDAVV | no binding |
| SRGRGAGF | binds |
| SRGRGAWF | binds |

| Variant | antigen binding call |
| --- | --- |
| SAGRGFGF | no binding |
| AKTGDSSD | no binding |
| YKAGGYSD | no binding |
| YKAGDSSD | binds |
| YKRKSASD | binds |
| AKAADSSD | no binding |
| AKGKASSD | no binding |
| VKRGSSSD | binds |
| YARADSSD | no binding |
| YKRGSSSD | binds |
| VAEKGDVF | no binding |
| VTGEDDWV | no binding |
| DREGDDAV | no binding |
| SEARSDSF | no binding |
| AKAGGASD | no binding |
| YKRGSASD | binds |
| YKRRDASD | no binding |
| DTTGSDAV | no binding |
| VAGTDDWV | no binding |
| YRRGGFVV | binds |
| YRRRGFVV | binds |
| YRATDFVV | no binding |
| YRRRGFAV | binds |

| Variant | antigen binding call |
| --- | --- |
| YTATGFAV | no binding |
| YRAGGFVV | binds |
| ATAGSASD | no binding |
| DRGGDDWV | no binding |
| STGTSDLY | no binding |
| AATTDSGD | no binding |
| SAREGDAV | no binding |
| YRRGASSS | binds |
| YTRGASSS | binds |
| YTRGADLA | no binding |
| YTRGADGS | no binding |
| AETKGSLA | no binding |
| SAAGGAAV chain 1 L45S | no binding |
| DAEEDAGY | no binding |
| FGRGTSGD | no binding |
| VKKEDAGD | no binding |
| FKTKSAGD | no binding |
| FTGEAAGD | no binding |
| FAARSYGD | no binding |
| FRRGDALD | binds |
| FRRGDAGD | binds |
| FGRRTYGD | binds |
| FKRGDAGD | binds |

| Variant | antigen binding call |
| --- | --- |
| STAEDDWV | no binding |
| VTAGDDAV | no binding |
| AARADDVA | no binding |
| VTTRGAVA | no binding |
| YKTRGAGD chain 1 Q43R | binds |
| VTTGGAVD | no binding |
| YRTRGASD | binds |
| VRTRGAVD | binds |
| YRTRGAVD | binds |
| DTTKGDGS | no binding |
| VEKGGDGV | no binding |
| YRTRGAGD | binds |
| DATRGAGD | no binding |
| FEETDAGD | no binding |
| DKAKGDGS | no binding |
| SKAGDAWD | no binding |
| FEARDYWD | binds |
| SKRETAWS | binds |
| SETKGDWD | no binding |
| SKAKGAWS | binds |
| SEARSDWD | no binding |
| SKAKGAWD | binds |
| DATGNVWS | no binding |

| Variant | antigen binding call |
| --- | --- |
| YATTSFSF | no binding |
| FKAKGAWD | binds |
| SKTKSDVD | no binding |
| SKERGDVD | no binding |
| SKAKGSSD | binds |
| SKRKSSSD | no binding |
| SKTRGAWD | binds |
| FGTKGAWD | no binding |
| FGEEDFSS chain 1 W105R | no binding |
| VGGTSDVV | no binding |
| VEEEGSGV | no binding |
| DRTGDDVY | no binding |
| VTGTSSLD | no binding |
| VRAGDDVD | no binding |
| VRAGSSLD | binds |
| VRTGDSAY | binds |
| VRGKDSLD | binds |
| VTGEDSLD | no binding |
| VEAGDSLD | no binding |
| VEETSSLD | no binding |
| VRTKAVAY | no binding |
| VRAGDSLD | binds |
